BAZ2B block – BAZ2B (human) inhibition; AID 504333; Potency, µM (doses to about 114 µM), most hits filed as inhibitors; AlphaScreen BAZ2B-H3K14Ac peptide displacement; 4.4% of 360,000 active; Q9UIF8; note: nearly all actives have a fitted effect of over 60% in size
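Compounds, titrated to a top concentration of 110 uM, were incubated 30 min at room temperature with preformed BAZ2B/acetyl-K14 H3 peptide complex (50 nM each). Proximity signal was measured by AlphaScreen after 20 min with beads.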
JMJD2A Tudor inh – JMJD2A Tudor domain (human) inhibition; O75164; AlphaScreen JMJD2A-Tudor / H3K4me3 peptide binding; Potency, µM (titrated, usually from 114 µM), usual class: inhibitors; 4.4% of 390,000 active; AID 504339; note: nearly all actives have a fitted effect of over 50% in size
HP1b binding inh – inhibitors of HP1-beta chromodomain binding to methylated histone tails | P83916 | Potency, µM (series often up to 114 µM), usual class: inhibitors | AlphaScreen HP1-beta / biotin-H3K9me3 peptide binding | 0.56% of 390,000 active; note: nearly all actives have a fitted effect of over 70% in size
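HP1-beta protein (50 nM final) preincubated 30 min at room temperature with biotinylated H3(1-18)K9me3 peptide (50 nM) in PBS pH 7.4, 0.01% Tween-20, then compound added for 30 min. AlphaScreen streptavidin donor/nickel chelate acceptor beads (10 ug/mL final), 30 min dark, luminescence read.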
VDR inh – blocks the human vitamin D receptor. P11473. VDR-SRC2-3 peptide fluorescence polarization, 2 h. Potency, µM, actives largely listed as inhibitors. 0.93% of 400,000 active. AID 504847
Target sequence (P11473 whole entry, looked up): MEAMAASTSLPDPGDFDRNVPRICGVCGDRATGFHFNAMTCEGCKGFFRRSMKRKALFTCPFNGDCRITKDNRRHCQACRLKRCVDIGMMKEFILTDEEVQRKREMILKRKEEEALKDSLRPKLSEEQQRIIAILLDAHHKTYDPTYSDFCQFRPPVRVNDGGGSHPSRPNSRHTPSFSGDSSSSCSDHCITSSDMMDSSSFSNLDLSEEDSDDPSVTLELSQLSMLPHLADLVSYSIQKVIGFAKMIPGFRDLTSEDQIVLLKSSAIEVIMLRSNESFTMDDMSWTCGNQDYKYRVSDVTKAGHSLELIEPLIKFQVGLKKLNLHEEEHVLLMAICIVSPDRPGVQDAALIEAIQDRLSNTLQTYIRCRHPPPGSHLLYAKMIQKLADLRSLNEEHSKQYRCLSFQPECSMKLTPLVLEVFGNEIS
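FP read-out; VDR + SRC2-3 coactivator peptide; 23 nl compound by pintool; 2 h RT incubation; reagents held at 4 deg C, protected from light.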
PLK1 PBD block – inhibitors of human PLK1 polo-box domain binding | AID 720504 | Potency, µM, most hits filed as inhibitors | 2.8% of 360,000 active | Plk1 PBD binding of FITC phosphopeptide, fluorescence polarization; note: series mostly up to about 57 µM; nearly all actives have a fitted effect of over 65% in size
G9a block – G9a (human) methyltransferase inhibition. G9a H3K9 monomethylation, AlphaScreen, 2 h. Potency, µM (series often up to 102 µM), most hits filed as inhibitors. 8.8% of 350,000 active; note: nearly all actives have a fitted effect of over 75% in size
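AlphaScreen read-out: biotin-H3K9 peptide (500 nM) methylation by 20 nM enzyme with 20 uM SAM, 2 h at room temperature after 15 min compound preincubation; anti-monomethyl H3K9 antibody plus donor/acceptor beads, 10 min dark.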
VDR inh confirm – confirmation of human vitamin D receptor inhibitors; AID 602199; shares compounds with VDR inh; 89% of 840 active; VDR-coactivator inhibition assay, qHTS confirmation; Potency, µM, hits mostly inhibitors
VDR FP – confirmation of human VDR-coactivator binding inhibitors, fluorescein label. 48% of 840 active. shares compounds with VDR inh. Potency, µM (series often up to 57.1 µM), most hits filed as inhibitors. VDR-coactivator binding, fluorescein fluorescence polarization
VDR bla reporter – inhibits human VDR in beta-lactamase reporter cells; AID 602202; Potency, µM (highest dose often 46.1 µM), hits mostly inhibitors; shares compounds with VDR inh; 23% of 840 active; VDR beta-lactamase reporter cells, FRET ratio; cells co-treated with VDR agonist LG190178
VDR viability – cell toxicity, VDR inhibitor hit counter-screen; Potency, µM (top dose mostly 48.3 µM), usual class: cytotoxic; AID 602204; cytotoxicity counter-screen, cell viability, qHTS; shares compounds with VDR inh; 18% of 840 active; note: nearly all actives have a fitted effect of over 75% in size
Hits are given with their value; 0 = inactive; ? = inconclusive; - = no result shown; [ ] = another dose, or the depositor's remark. Sampled rows, rich in hits. Any-hit rate of the full collection: about 11%. Calls come from the whole dose curve; as a rule, active = well fitted curve in the direction sought with a large enough effect; inconclusive = small, poorly fitted or top-dose-only effect, or another doubt; inactive = no such curve, though single readings can be large; an effect the other way counts as inactive or inconclusive.

SMILES | BAZ2B block | JMJD2A Tudor inh | HP1b binding inh | VDR inh | PLK1 PBD block | G9a block | VDR inh confirm | VDR FP | VDR bla reporter | VDR viability
Cn1c(CO)c(-c2ccccc2)c2cc([N+](=O)[O-])ccc21 | 0 | 0 | 0 | 0 | 0 | 0 | - | - | - | -
CC(=O)OCC1=C(C(=O)O)N2C(=O)C(NC(=O)CC(C)c3ccccc3)C2SC1 (stereo not drawn) | ? | 0 | 0 | 0 | 0 | ? | - | - | - | -
CCOC(=O)c1c(-c2cccs2)csc1NC(=O)CN(CC)CC | 0 | 0 | 0 | 0 | 0 | 0[12.7 µM] | - | - | - | -
Cc1cccc(NC(=O)CSc2c3c(nc4ccccc24)CCC3)n1 | 0 | 0 | 0 | 0 | 0 | 0 | - | - | - | -
Cc1ccccc1CN1c2ccccc2-c2nc(SCC(=O)NCCc3ccccc3)ncc2S1(=O)=O | 0 | 0 | 0 | 0 | - | 0 | - | - | - | -
CCCc1nc2c(s1)CCc1onc(-c3ccc(Cl)cc3)c1-2 | 0 | 0 | 0 | 0 | 0 | 0[2.33 µM] | - | - | - | -
Cc1cc(C(Br)(Br)Br)nc2ccccc12 | - | - | - | - | - | - | 14 | 14µM | 13µM | 17µM
COC(=O)[C@@]1(Cc2ccc(F)cc2)[C@H]2c3cc(C(=O)N(C)C)n(Cc4ccsc4Br)c3C[C@H]2CN1C(=O)c1ccccc1 | - | - | - | - | 0 | - | - | - | - | -
O=C(NC(Cc1ccccc1)C(=O)O)/C(=C\c1ccc([N+](=O)[O-])cc1)NC(=O)c1ccco1 (stereo not drawn) | 0 | 0 | 0 | 0 | 0 | - | - | - | - | -
O=C1NN(c2ccccc2)C(=O)/C1=C/c1ccc(Sc2ccc(Cl)cc2)o1 | 0 | ? | 0 | 79.4µM | 2.99µM | ? | ? | ? | 0 | -
O=C(COC(=O)c1cccc(OC(F)F)c1)Nc1ncccn1 | - | ? | 0 | 0 | 0 | - | - | - | - | -
Cc1ccc(O)c(NC(=O)CCS(=O)(=O)c2nc(-c3cccs3)cc(C(F)(F)F)n2)c1 | ? | 0 | 0 | 20µM | - | ? | 4.47 | 7.94µM | ? | ?
COCCNC(=O)[C@@]1(Cc2ccccc2)C=C[C@@H](C)N1C(C)=O | 0 | 0 | 0 | 0 | 0 | ? | - | - | - | -
CC(=O)Nc1ccc(NC(=O)c2ccc(Cl)nc2)cc1 | 0 | 0 | 0 | 0 | 0 | - | - | - | - | -
CCOC(=O)c1[nH]cc(-c2ccccc2)c1N1CCOCC1 | 0 | ? | ? | 22µM | 5.3µM | ? | 21 | ? | 0 | ?
Cc1nc2c3cc(F)ccc3n(Cc3ccccc3)c2s1 | ? | 0 | 0 | 50.1µM | 0 | ? | ? | ? | ? | 0
Cc1ccc(C(O)c2ncc(-c3ccccc3Cl)[nH]2)c(C)c1 (stereo not drawn) | - | - | - | - | 0 | - | - | - | - | -
CCOC(=O)C1=C(Cc2ccc(Cl)cc2)C(=O)c2ccccc2C1=O | 22µM | 35µM | 20µM | 6.3µM | 4.7µM | 2.5µM | 1.8 | ? | 23µM | ?
O=C(O)COc1ccc(/C=C/C(=O)c2ccc(C3CCCCC3)cc2)cc1 | 0 | 0 | 0 | ? | 24µM | 22µM | 7.1 | 13µM | ? | 0
COc1ccc(/C=C2/C(=O)N(c3c(F)c(F)c(F)c(F)c3F)N=C2C)cc1 | 0 | 0 | 0 | 50.1µM | 6.7µM | 0[0.501 µM] | ? | 17.8µM | 0 | 0
CCN(CC)c1ccc(NC(=O)c2ccccc2Br)cc1S(=O)(=O)Nc1ccccc1OC | ? | 17.8µM | 6.31µM | 22.4µM | 1.5µM | 1.26µM | 2.99 | 2.82µM | 0 | 0
O=C(/C=C/c1ccc(Cl)cc1)c1cccnc1 | 0 | 0 | 0 | 25µM | ? | 45µM | 6 | 5.6µM | 0 | 0
O=C(/C=C/c1ccccc1Cl)c1cccnc1 | 0 | 0 | 0 | 45µM | ? | 35µM | 6.7 | ? | ? | ?
COc1ccc(C(=O)C(CCCCC(CN(C)C)C(=O)c2ccc(OC)cc2)CN(C)C)cc1 (stereo not drawn) | 0 | 0 | 0 | 0 | 0 | ? | - | - | - | -

High-throughput results deposited in PubChem BioAssay by National Center for Advancing Translational Sciences (NCATS).
